In PMC5540273 (PLoS ONE, 2017):

Assays:
Conditions in all cases: concentration: 1 μM, replicates: in singlicate; n = 1
ERK4 = system: T1, ERK4
T1 construct: gene MAPK4

ERK5 = system: T2, ERK5
T2 construct: gene MAPK7

ERK8 = system: T3, ERK8
T3 construct: gene MAPK15

ERN1 = system: ERN1
FAK = system: T4, FAK
T4 construct: gene PTK2

FER = system: FER
FES = system: FES
FGFR1 = system: FGFR1
FGFR2 = system: FGFR2
FGFR3 = system: FGFR3
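Also: KINOMEscan kinase panel screen.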

| SMILES | %Inh (ERK4) [%] | %Inh (ERK5) [%] | %Inh (ERK8) [%] | %Inh (ERN1) [%] | %Inh (FAK) [%] | %Inh (FER) [%] | %Inh (FES) [%] | %Inh (FGFR1) [%] | %Inh (FGFR2) [%] | %Inh (FGFR3) [%] |
| --- | --- | --- | --- | --- | --- | --- | --- | --- | --- | --- |
| Oc1ccc2ncnc(Nc3ccc(OCc4ccccc4)cc3)c2c1 [GI262866] | 0 | 0 | 57 | 19 | 0 | 0 | 0 | 0 | 0 | 0 |
| Cl.c1ccc(Cn2ccc3cc(Nc4ncnc5ccccc45)ccc32)cc1 [GW275568] | 46 | 7 | 0 | 0 | 0 | 17 | 15 | 0 | 0 | 28 |
| Cl.O=S(=O)(c1cccc(F)c1)c1ccc(Nc2ncnc3cc(Br)sc23)cc1Cl [GSK306886] | 44 | 4 | 0 | 11 | 0 | 14 | 13 | 0 | 0 | 16 |
| COc1ccc(NC(=O)Nc2ccc(C)c(-c3ccc(C(=O)Nc4ccncc4)cc3)c2)cc1 [GSK1398475] | 0 | 0 | 0 | 0 | 0 | 5 | 2 | 0 | 0 | 11 |
| CN1CCC(n2cnc(-c3ccc(F)cc3)c2-c2ccnc(NC3CCNCC3)n2)CC1 [SB-229482] | 0 | 0 | 0 | 2 | 0 | 0 | 5 | 4 | 0 | 9 |
| O=C(Nc1ccccc1F)NC1CCN(c2ccnc(Nc3ccc(F)cc3)n2)C1 (stereo not shown) [GSK1379722] | 12 | 0 | 31 | 0 | 0 | 26 | 0 | 0 | 19 | 15 |
| Fc1ccc(Nc2nccc(-c3c(-c4ccc(Cl)cc4)nn4ncccc34)n2)cc1F [GW829058] | 23 | 0 | 0 | 48 | 17 | 9 | 19 | 13 | 15 | 9 |
| Cc1ccc(O)cc1Nc1cc(C(F)(F)F)nc2ccc(-c3ccncc3)cc12 [GW630823] | 5 | 9 | 7 | 0 | 3 | 1 | 6 | 0 | 4 | 0 |
| CNc1nccc(-c2c(-c3ccc(F)cc3)ncn2CCCN2CCOCC2)n1 [SB-222516] | 2 | 0 | 14 | 0 | 6 | 12 | 7 | 26 | 0 | 0 |
| CCc1nc(-c2cccc(N(C)S(=O)(=O)c3ccccc3)c2)c(-c2ccnc(Nc3ccc(N4CCN(C(C)=O)CC4)nc3)n2)s1 [GSK1645895] | 18 | 19 | 0 | 28 | 0 | 0 | 0 | 0 | 0 | 3 |
| Cl.Cn1ccc(-c2cccc(Nc3ccnc4cc(-c5nccs5)ccc34)c2)n1 [GW525701] | 9 | 0 | 0 | 0 | 0 | 8 | 22 | 0 | 0 | 11 |
| O=C(Nc1n[nH]c2nc(-c3ccco3)c(Br)cc12)c1ccc(CN2CCCC2)cc1.O=C(O)[C@H](O)[C@@H](O)C(=O)O [SB-742352] | 0 | 0 | 0 | 0 | 0 | 4 | 0 | 0 | 0 | 1 |
| Nc1nccc2scc(-c3ccc4c(c3)CCN4C(=O)Cc3cc(F)ccc3F)c12 [GSK2587663] | 0 | 0 | 14 | 2 | 0 | 26 | 18 | 0 | 1 | 9 |
| Nc1nc(-c2cccnc2)c(-c2ccnc3ccccc23)s1 [GW684083] | 12 | 0 | 0 | 0 | 0 | 24 | 0 | 4 | 20 | 21 |
| Cl.Cl.c1ccc(-c2cc3ccncc3cc2OC2CCNCC2)cc1 [GSK1122999] | 8 | 0 | 0 | 0 | 0 | 36 | 0 | 0 | 0 | 11 |
| Fc1cccc(COc2ccc(Nc3ncnc4cc[nH]c34)cc2Cl)c1 | 9 | 0 | 7 | 35 | 11 | 31 | 21 | 14 | 8 | 10 |
| CC(C)(C)OC(=O)NC1CCCN(c2cc(-c3ccc4c(N)n[nH]c4c3)nc(N)n2)C1 (stereo not shown) [GSK2286096] | 23 | 29 | 0 | 7 | 0 | 0 | 0 | 0 | 4 | 22 |

| SMILES | %Inh (ERK4) [%] | %Inh (ERK5) [%] | %Inh (ERK8) [%] | %Inh (ERN1) [%] | %Inh (FAK) [%] | %Inh (FER) [%] | %Inh (FES) [%] | %Inh (FGFR1) [%] | %Inh (FGFR2) [%] | %Inh (FGFR3) [%] |
| --- | --- | --- | --- | --- | --- | --- | --- | --- | --- | --- |
| C[C@H]1CC[C@@H](C(=O)Nc2ccccc2)CN1c1cc(-c2ccc3c(N)n[nH]c3c2)nc(N)n1 [GSK2283293] | 29 | 0 | 0 | 0 | 0 | 3 | 9 | 0 | 5 | 0 |
| Clc1cc(Nc2ncnc3cc[nH]c23)ccc1OCc1ccccn1 | 27 | 13 | 6 | 47 | 8 | 1 | 22 | 5 | 8 | 17 |
| Nc1n[nH]c2nnc(-c3ccccc3)cc12 [SB-517389] | 30 | 0 | 18 | 3 | 0 | 0 | 0 | 0 | 5 | 11 |
| Nc1nc(-c2ccc3c(N)n[nH]c3c2)cc(N2CCCCC2)n1 [GSK2228768] | 2 | 0 | 0 | 7 | 0 | 10 | 0 | 0 | 0 | 0 |
| Cl.Fc1ccccc1COc1ccc(Nc2ncnc3ccc(-c4nnc(C(F)(F)F)o4)cc23)cc1Cl [GW424170] | 13 | 0 | 0 | 2 | 0 | 18 | 0 | 0 | 0 | 8 |
| Cn1cc(-c2ccc3c(c2)CCN3C(=O)Cc2cccc(C(F)(F)F)c2)c2c(N)ncnc21 [GSK2606414] | 7 | 0 | 23 | 21 | 0 | 0 | 0 | 20 | 0 | 0 |
| Fc1ccc(-c2ncn(CCCNCc3ccccc3)c2-c2ccncc2)cc1 | 14 | 0 | 13 | 14 | 0 | 13 | 23 | 0 | 0 | 0 |
| CCn1c(-c2ccncc2)nc2cnccc21 [SB-735216] | 3 | 8 | 0 | 5 | 9 | 0 | 3 | 0 | 0 | 17 |
| COc1cc2c(Nc3cccc(NC(=O)c4ccccc4)c3)ncnc2cc1OCCCN1CCOCC1 [GSK223810] | 0 | 0 | 0 | 23 | 0 | 0 | 0 | 18 | 11 | 22 |
| CCC(CC)(CC)n1cnc2c(N)ncnc21 [SKF-97620] | 0 | 0 | 1 | 26 | 0 | 0 | 10 | 17 | 100 | 0 |
| CS(=O)(=O)CCNCc1ccc(-c2ccc3ncnc(Nc4ccc(OCc5ccccc5)c(Cl)c4)c3c2)o1.Cl [GW574783] | 0 | 0 | 15 | 0 | 11 | 14 | 0 | 0 | 0 | 12 |
| c1ccc(-c2ccc3c(-c4ccnc(Nc5ccc6c(c5)OCCO6)n4)cnn3n2)cc1 [GW818941] | 0 | 0 | 92.7 | 0 | 6 | 23 | 0 | 18 | 0 | 15 |
| CS(=O)(=O)CCNCc1nc(-c2ccc3ncnc(Nc4ccc(OCc5cccc(F)c5)c(Cl)c4)c3c2)cs1.Cl [GW583340] | 45 | 5 | 0 | 10 | 0 | 3 | 0 | 0 | 0 | 0 |
| CSc1nn2c(=O)cc(N3CCOCC3)nc2n1Cc1cccc(Cl)c1Cl [GSK2347225] | 21 | 0 | 0 | 9 | 0 | 44 | 13 | 6 | 17 | 17 |
| Cc1ccc(C)c(NC(=O)NCCNc2ccnc(Nc3ccc(F)cc3)n2)c1 [GSK1379878] | 17 | 98.4 | 0 | 0 | 0 | 17 | 0 | 0 | 14 | 0 |
| COc1ccc(Nc2nccc(N3CCC(NC(=O)Nc4ccc5c(c4)OCO5)C3)n2)cc1 (stereo not shown) [GSK1379745] | 0 | 0 | 48 | 0 | 1 | 33 | 18 | 9 | 1 | 32 |
| Cc1ccc(NC(=O)c2cccc(C#N)c2)cc1-c1ccc(C(=O)Nc2ccncc2)cc1 [GSK1398463] | 25 | 96.8 | 38 | 15 | 0 | 3 | 17 | 10 | 17 | 33 |
